Here are results for seven compounds from PubChem BioAssay (Tox21).

A short description of assay [1]: Human pregnane X receptor (PXR) small molecule agonists, qHTS cell viability counter screen (AID 1346977). Further: nearly all actives have a fitted effect of over 50% in size. The gist of the method: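 PXR-Luc HepG2 cells (2,000/well, 5% charcoal-stripped FBS) preincubated 5 hr, then exposed to compounds 24 hr at 37 C. Viability read in the same wells by CellTiter-Fluor fluorescence, reagent added at 23 hr, 1 hr incubation.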
Background: Quantitative high-throughput screening tests each substance at several concentrations.

A short description of assay [2]: Caspase-3/7 induction in HepG2 cells by small molecules, qHTS assay (AID 1346978). Further: nearly all actives have a fitted effect of over 15% in size. The gist of the method:
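Wild-type HepG2 cells, 2,000/well, settled 5 hr at 37 C and 5% CO2, then compound-treated for 17 hr; caspase-3/7 activity read by luminescent Caspase-Glo 3/7 after 30 min at room temperature.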

A short description of assay [3]: Caspase-3/7 induction in CHO-K1 cells by small molecules, qHTS cell viability counter screen (AID 1346979). Further: nearly all actives have a fitted effect of over 35% in size. Further: potency means the concentration at half of the fitted maximal effect. The gist of the method:
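Wild-type CHO-K1 cells (1,500/well) treated with compound after 5 h plating; after 16 h at 37C, viability read as CellTiter-Fluor fluorescence following 1 h reagent incubation, in the same wells as the caspase read.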

Assay [4] in a line: Caspase-3/7 induction in CHO-K1 cells by small molecules, qHTS assay (AID 1346980). Further: nearly all actives have a fitted effect of over 15% in size. The gist of the method:
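Wild-type CHO-K1 cells exposed to compounds for 17hr at 37 C, 5% CO2. Caspase-3/7 activity then measured by Caspase-Glo 3/7 luminescence after 30min at room temperature.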

Assay [5] can be described thus: Caspase-3/7 induction in HepG2 cells by small molecules, qHTS cell viability counter screen (AID 1346981). Further: series mostly up to about 92 µM; nearly all actives have a fitted effect of over 30% in size. The gist of the method:
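In this quantitative HTS counter screen, compounds delivered in DMSO were left on unmodified HepG2 cells for 16 hr at 37 C. Viability was then determined fluorometrically with CellTiter-Fluor, in parallel with caspase-3/7 induction in the same wells.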

In assay [6] the target is Nuclear receptor subfamily 1 group I member 2 (Homo sapiens) (UniProt O75469). The assay can be described thus: Human pregnane X receptor (PXR) small molecule agonists, qHTS assay (AID 1346982). Further: nearly all actives have a fitted effect of over 35% in size. Further: potency means the concentration at half of the fitted maximal effect. The gist of the method:
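Reporter HepG2 cells expressing PXR-Luc are cultured in charcoal-stripped FBS (5%), treated with compounds for 24 hr at 37 C, and assayed by ONE-Glo luminescence after 30 min at room temperature.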

The target in assay [7] is Acetylcholinesterase (Homo sapiens) (UniProt P22303). Briefly: Acetylcholinesterase (AChE) small molecule antagonists: enzyme-based qHTS assay (AID 1347397; calls by dose curve; further: nearly all actives have a fitted effect of over 55% in size; further: potency means the concentration at half of the fitted maximal effect). The following applies: Potency: AChE enzyme activity inhibition. The gist of the method: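 In this quantitative HTS, compounds from the Tox21 10K collection were preincubated 30 min at ambient temperature with recombinant human AChE dispensed at 50 mU/mL. Hydrolysis of acetylthiocholine was then followed for 10 min by DTNB colour development.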
Acetylcholinesterase (Homo sapiens), sequence (P22303 whole entry, looked up): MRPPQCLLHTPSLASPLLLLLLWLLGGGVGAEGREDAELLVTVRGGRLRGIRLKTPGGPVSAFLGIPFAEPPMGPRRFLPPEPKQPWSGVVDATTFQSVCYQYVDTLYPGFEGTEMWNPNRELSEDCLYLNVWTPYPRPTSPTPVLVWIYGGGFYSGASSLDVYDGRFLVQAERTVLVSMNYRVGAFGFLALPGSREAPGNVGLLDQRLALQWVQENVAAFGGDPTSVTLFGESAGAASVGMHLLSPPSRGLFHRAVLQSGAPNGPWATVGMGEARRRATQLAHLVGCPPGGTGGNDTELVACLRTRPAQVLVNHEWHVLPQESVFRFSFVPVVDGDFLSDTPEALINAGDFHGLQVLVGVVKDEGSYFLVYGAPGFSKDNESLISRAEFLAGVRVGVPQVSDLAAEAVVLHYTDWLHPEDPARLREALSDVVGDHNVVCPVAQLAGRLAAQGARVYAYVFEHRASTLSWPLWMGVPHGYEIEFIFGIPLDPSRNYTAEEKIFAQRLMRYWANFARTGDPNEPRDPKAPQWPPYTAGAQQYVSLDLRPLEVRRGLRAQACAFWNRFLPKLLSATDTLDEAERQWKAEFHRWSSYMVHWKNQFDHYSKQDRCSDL

Assay [8] shares this target. The assay can be described thus: Acetylcholinesterase (AChE) small molecule antagonists: enzyme-based qHTS assay with human liver microsomes (AID 1347399; calls by dose curve; further: nearly all actives have a fitted effect of over 60% in size; further: potency means the concentration at half of the fitted maximal effect). The following applies: Potency: qHTS inhibition. The gist of the method:
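Recombinant human AChE (50 mU/mL in the enzyme mix) and human liver microsomes (0.25 mg/mL final) were preincubated with compound and NADPH (0.25 mg/mL final) for 30 min at 37 C. Acetylthiocholine/DTNB was then added; thiocholine was read colorimetrically after 10 min at room temperature.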

Assay [9] concerns the target Cytochrome P450 2C19 (Homo sapiens) (UniProt P33261). Briefly: Cytochrome P450 Family 2 Subfamily C Member 19 (CYP2C19) small molecule antagonists: luciferase reporter qHTS assay (AID 1671197). Further: nearly all actives have a fitted effect of over 65% in size. Further: potency means the concentration at half of the fitted maximal effect. The gist of the method: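 Luminescent readout of CYP2C19 activity: luciferin product detected 20 min after adding detection reagent. Before that, compound and enzyme-substrate mix preincubated 10 min at room temperature; NADPH-regenerating system started a 1 h, 37C reaction. Ketoconazole as positive control.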

For assay [10], the target named is Cytochrome P450 2C9 (Homo sapiens) (UniProt P11712). Briefly: Cytochrome P450 Family 2 Subfamily C Member 9 (CYP2C9) small molecule antagonists: luciferase reporter qHTS assay (AID 1671198). Further: nearly all actives have a fitted effect of over 50% in size. Further: potency means the concentration at half of the fitted maximal effect. The gist of the method:
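P450-Glo proluciferin substrate with CYP2C9 enzyme; 10 min RT preincubation, then NADPH regeneration 1 h at 37C; luciferin detection reagent 20 min RT, luminescence in relative luminescence units.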
Background: Reporter assays use an easily measured gene product as a stand-in for the process of interest.

In assay [11] the target is Cytochrome P450 1A2 (Homo sapiens) (UniProt P05177). The assay can be described thus: Cytochrome P450 Family 1 Subfamily A Member 2 (CYP1A2) small molecule antagonists: luciferase reporter qHTS assay (AID 1671199). Further: nearly all actives have a fitted effect of over 50% in size. Further: potency means the concentration at half of the fitted maximal effect. The gist of the method: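 Steps: enzyme-substrate mix dispensed; test compounds and furafylline control pinned in; 10 min room temperature; NADPH regeneration solution added, 1 h; reaction stopped with luciferin detection reagent; luminescence read after 20 min.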
Cytochrome P450 1A2 (Homo sapiens), sequence (P05177 whole entry, looked up): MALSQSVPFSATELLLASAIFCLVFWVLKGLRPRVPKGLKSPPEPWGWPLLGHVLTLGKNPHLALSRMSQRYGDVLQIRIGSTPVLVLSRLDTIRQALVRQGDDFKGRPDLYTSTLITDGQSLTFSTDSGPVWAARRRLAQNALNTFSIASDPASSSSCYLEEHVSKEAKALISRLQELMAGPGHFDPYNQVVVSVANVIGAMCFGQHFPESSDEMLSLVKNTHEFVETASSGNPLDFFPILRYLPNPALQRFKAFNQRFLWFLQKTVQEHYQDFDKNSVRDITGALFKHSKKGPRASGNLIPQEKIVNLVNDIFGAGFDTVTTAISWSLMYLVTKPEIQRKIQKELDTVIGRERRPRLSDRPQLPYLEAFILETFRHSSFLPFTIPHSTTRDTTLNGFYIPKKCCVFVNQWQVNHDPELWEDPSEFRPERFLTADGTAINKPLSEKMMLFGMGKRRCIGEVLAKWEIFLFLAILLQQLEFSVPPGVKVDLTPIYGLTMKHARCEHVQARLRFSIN

Assay [12] addresses Voltage-gated inwardly rectifying potassium channel KCNH2 (Homo sapiens) (UniProt Q12809). The assay can be described thus: Human Ether-a-go-go-Related Gene (hERG) channel small molecule antagonists: fluorescence cell-based qHTS assay (AID 1671200). Further: nearly all actives have a fitted effect of over 50% in size. Further: potency means the concentration at half of the fitted maximal effect. The gist of the method: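 hERG-U2OS cells plated overnight at 37 C, loaded with FluxOR II dye 1 h at RT in dark; after 10 min, thallium stimulus added. Fluorescence (480/540 nm) read kinetically for 2 min at 1 s intervals.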

The target of assay [13] is Acetylcholinesterase (Homo sapiens) (UniProt P22303). Briefly: Acetylcholinesterase (AChE) small molecule antagonists: colormetric cell-based qHTS assay (AID 1347395; calls by dose curve; further: nearly all actives have a fitted effect of over 30% in size; further: potency means the concentration at half of the fitted maximal effect). The gist of the method:
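SH-SY5Y cells attached overnight, exposed to compound 30 min at 37 C, then given DTNB/acetylthiocholine; after 90 min at 37 C, colorimetric thiocholine read gives cellular AChE activity.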

Assay [14] shares this target. Briefly: Acetylcholinesterase (AChE) small molecule antagonists: fluorescence cell-based qHTS assay (AID 1347398; calls by dose curve; further: nearly all actives have a fitted effect of over 50% in size; further: potency means the concentration at half of the fitted maximal effect). The following applies: Potency: AChE activity. The gist of the method: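 Cells (SH-SY5Y) attached overnight, were dosed with compound or DMSO vehicle for 30 min at 37 C, and then incubated 40 min at room temperature with acetylthiocholine and Thiolite Green; green fluorescence indexed AChE activity.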

Assay [15] addresses Cytochrome P450 2D6 (Homo sapiens) (UniProt P10635). Briefly: Cytochrome P450 Family 2 Subfamily D Member 6 (CYP2D6) small molecule antagonists: luciferase reporter qHTS assay (AID 1671196). Further: nearly all actives have a fitted effect of over 50% in size. Further: potency means the concentration at half of the fitted maximal effect. The gist of the method: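 Test chemicals meet CYP2D6 plus proluciferin substrate (10 min, RT); NADPH regenerating solution then drives turnover for 1 h. Detection reagent halts the reaction; luminescence measured after 20 min.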

Assay [16] addresses Cytochrome P450 3A4 (Homo sapiens) (UniProt P08684). Briefly: Cytochrome P450 Family 3 Subfamily A Member 4 (CYP3A4) small molecule antagonists: luciferase reporter qHTS assay (AID 1671201). The gist of the method:
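P450-Glo CYP3A4 luminescent assay: compounds preincubated 10 min at room temperature with enzyme and proluciferin substrate, NADPH regeneration added, 1 h room-temperature reaction, stopped with luciferin detection reagent; luminescence read after 20 min. Ketoconazole positive control.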

The structures appear in SMILES notation. Several values for one entry are separate records, joined by “and”; a condition that tells them apart may be missing. Equal values may be shown once. Records with an inconclusive call do not appear. A structure can be active in one record and inactive in another. Activity calls are given as the source filed them. Unless noted, the call rests on the fitted dose curve; in most records, active means well fitted curve in the direction sought with a large enough effect in the repeat runs; inconclusive means weak or mixed curves; inactive means no such curve, though single readings can be large; an effect the other way counts as inactive or inconclusive.

Cytochrome P450 2D6 (Homo sapiens), sequence (P10635 whole entry, looked up): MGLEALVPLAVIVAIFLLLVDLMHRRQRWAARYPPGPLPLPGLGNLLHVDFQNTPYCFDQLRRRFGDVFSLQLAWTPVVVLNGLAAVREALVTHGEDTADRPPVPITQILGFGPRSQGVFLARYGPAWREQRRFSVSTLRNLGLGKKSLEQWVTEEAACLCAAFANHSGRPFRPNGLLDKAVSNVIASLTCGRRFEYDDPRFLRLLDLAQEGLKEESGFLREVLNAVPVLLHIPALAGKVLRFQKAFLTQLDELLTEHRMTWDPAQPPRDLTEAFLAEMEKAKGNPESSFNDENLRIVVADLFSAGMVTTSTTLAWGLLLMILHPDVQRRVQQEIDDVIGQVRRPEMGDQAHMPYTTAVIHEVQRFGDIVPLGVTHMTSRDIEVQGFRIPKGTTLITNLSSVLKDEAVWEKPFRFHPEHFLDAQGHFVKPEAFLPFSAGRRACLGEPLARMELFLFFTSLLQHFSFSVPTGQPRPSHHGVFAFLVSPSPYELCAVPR
Nuclear receptor subfamily 1 group I member 2 (Homo sapiens), sequence (O75469 whole entry, looked up): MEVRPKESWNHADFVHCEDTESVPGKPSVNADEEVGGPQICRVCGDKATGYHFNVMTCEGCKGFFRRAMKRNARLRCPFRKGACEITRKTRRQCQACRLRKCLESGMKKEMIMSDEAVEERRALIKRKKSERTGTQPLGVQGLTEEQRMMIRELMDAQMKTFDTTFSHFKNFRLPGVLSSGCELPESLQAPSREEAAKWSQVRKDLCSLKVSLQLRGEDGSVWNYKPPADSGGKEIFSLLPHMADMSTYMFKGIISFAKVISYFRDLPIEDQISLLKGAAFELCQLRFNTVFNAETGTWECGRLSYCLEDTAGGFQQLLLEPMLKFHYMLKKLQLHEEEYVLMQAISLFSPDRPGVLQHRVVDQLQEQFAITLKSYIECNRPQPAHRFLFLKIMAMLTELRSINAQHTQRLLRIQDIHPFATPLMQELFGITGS
Cytochrome P450 2C9 (Homo sapiens), sequence (P11712 whole entry, looked up): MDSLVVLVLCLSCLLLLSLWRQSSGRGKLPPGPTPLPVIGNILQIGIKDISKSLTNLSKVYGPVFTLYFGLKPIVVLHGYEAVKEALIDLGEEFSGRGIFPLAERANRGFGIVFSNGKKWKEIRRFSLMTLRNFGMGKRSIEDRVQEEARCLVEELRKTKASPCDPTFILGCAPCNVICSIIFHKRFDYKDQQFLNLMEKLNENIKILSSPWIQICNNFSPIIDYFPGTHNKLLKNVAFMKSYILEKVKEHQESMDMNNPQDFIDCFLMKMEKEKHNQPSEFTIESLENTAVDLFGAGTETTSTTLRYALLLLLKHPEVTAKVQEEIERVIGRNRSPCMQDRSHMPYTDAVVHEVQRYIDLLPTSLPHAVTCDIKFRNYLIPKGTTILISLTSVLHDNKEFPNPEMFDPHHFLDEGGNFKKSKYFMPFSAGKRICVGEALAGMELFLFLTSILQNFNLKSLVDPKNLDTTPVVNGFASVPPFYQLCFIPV
Cytochrome P450 2C19 (Homo sapiens), sequence (P33261 whole entry, looked up): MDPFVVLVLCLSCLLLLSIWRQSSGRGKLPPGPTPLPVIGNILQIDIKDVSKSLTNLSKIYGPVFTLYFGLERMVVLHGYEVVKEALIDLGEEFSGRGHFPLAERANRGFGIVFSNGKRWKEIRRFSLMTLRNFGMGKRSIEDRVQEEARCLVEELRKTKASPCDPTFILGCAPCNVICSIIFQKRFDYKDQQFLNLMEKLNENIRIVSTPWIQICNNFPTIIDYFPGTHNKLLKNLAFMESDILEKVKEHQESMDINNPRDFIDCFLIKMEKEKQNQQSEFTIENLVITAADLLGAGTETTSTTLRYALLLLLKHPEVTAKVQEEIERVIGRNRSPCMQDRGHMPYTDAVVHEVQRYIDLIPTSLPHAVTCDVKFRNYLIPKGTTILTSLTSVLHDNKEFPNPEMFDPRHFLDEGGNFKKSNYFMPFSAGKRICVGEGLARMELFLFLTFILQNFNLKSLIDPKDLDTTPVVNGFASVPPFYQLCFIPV
Voltage-gated inwardly rectifying potassium channel KCNH2 (Homo sapiens), sequence (Q12809 whole entry, looked up): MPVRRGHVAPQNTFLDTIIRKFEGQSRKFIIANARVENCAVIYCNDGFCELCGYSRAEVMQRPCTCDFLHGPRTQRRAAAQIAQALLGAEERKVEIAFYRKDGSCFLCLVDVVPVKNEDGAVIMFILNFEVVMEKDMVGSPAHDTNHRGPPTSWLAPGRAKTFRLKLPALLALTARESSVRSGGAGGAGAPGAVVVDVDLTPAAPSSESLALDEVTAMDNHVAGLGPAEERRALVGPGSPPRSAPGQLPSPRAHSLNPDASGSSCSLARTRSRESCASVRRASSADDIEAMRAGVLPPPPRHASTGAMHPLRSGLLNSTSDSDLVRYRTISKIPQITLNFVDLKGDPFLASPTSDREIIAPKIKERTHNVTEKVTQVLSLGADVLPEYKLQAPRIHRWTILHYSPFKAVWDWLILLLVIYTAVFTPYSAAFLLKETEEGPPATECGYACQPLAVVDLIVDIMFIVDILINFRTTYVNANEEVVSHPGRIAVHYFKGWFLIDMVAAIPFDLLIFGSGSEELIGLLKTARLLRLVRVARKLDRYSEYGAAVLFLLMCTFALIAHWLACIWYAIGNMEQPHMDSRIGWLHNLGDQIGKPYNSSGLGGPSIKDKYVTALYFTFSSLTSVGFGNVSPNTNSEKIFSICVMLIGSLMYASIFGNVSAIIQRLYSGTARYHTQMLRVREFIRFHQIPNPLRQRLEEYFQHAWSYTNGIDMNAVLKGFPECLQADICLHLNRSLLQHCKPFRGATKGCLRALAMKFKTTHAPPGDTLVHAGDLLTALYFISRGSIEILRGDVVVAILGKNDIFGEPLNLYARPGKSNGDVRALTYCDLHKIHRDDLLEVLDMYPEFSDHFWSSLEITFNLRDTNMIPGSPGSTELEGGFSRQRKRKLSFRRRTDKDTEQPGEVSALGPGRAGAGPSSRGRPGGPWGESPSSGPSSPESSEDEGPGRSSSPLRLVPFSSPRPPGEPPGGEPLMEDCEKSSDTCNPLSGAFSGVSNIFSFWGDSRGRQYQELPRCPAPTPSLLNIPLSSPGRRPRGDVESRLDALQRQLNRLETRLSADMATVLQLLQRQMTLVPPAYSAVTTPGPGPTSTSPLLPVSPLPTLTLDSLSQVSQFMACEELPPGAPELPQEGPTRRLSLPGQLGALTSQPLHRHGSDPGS
Cytochrome P450 3A4 (Homo sapiens), sequence (P08684 whole entry, looked up): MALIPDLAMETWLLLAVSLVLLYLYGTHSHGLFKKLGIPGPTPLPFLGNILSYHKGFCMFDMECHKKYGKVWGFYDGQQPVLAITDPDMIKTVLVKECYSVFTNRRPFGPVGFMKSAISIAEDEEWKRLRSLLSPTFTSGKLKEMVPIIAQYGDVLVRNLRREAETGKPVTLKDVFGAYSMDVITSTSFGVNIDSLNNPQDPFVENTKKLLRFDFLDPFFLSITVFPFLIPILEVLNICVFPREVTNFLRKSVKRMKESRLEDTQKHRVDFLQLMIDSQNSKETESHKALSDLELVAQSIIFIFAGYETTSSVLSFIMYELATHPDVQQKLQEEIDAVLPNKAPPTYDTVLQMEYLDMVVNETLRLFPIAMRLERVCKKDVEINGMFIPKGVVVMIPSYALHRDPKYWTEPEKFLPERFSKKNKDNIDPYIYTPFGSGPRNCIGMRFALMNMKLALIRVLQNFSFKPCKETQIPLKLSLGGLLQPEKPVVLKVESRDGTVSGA

In the case of `CCCCSP(=O)(SCCCC)SCCCC`, the Potency entry in assay [1], in assay [2], in [3], in assay [4], in assay [5] and in [7] was “inactive” throughout. For the same compound, the Potency result in assay [12] is “inactive”. In addition, the Potency in [6] is 23.8 µM (active); in assay [8], 5.51 µM (active) and 5.03 µM (active); in assay [9], 7.78 µM (active) and 2.52 µM (active); in assay [10], 8.73 µM (active) and 3.17 µM (active); in assay [11] it was 21.9 µM (active) and 12.6 µM (active).

`C=CC(Cl)CCl` (stereo unspecified): the Potency result in [1], in [2], in assay [3], in assay [4], in assay [5] and in assay [6] was “inactive” in each case. The Potency result in [13], in [7], in assay [14], in assay [8], in assay [15] and in assay [12] was “inactive” throughout. Further, the Potency entry in [16] is “inactive”. Also, the Potency in [9] was 40.7 µM (active) and inactive.

With `COP(=O)(NC(C)=O)SC` (stereo unspecified), the Potency result in [1], in assay [2], in assay [4], in assay [5], in assay [6] and in [13] was “inactive” each time. Moreover, the Potency result in [7], in [14], in [8], in [15], in assay [10] and in assay [12] was “inactive” throughout. Also, the Potency entry in assay [16] was “inactive”. Moreover, the Potency was 48.6 µM (active) and inactive in [3]; 71.1 µM (active) and inactive in assay [9].

On to `Cc1cc(Cl)ccc1N=CN(C)C`, for which the Potency result in [1], in assay [2], in assay [3], in assay [4], in [5] and in assay [10] was “inactive” in each case. Moreover, the Potency result in [12] and in [16] was “inactive” in each case. The Potency in [15] is 35.6 µM (active); in assay [9], 79.6 µM (active) and inactive; in [11] it was 22.4 µM (active) and 28.3 µM (active).

In the case of `Cn1c(-c2ccccc2)cc(-c2ccccc2)[n+]1C`, the Potency entry in assay [1], in [2], in [3], in [4], in assay [5] and in assay [6] was “inactive” each time. In addition, the Potency result in [7], in [8], in assay [9], in assay [11] and in assay [16] was “inactive” throughout. The Potency in assay [15] is 502 nM (active) and 1 µM (active); in [10] it was “inactive and 35.6 µM (active)”; in [12] it was 43.6 µM (active).

With `[Cl-].[Cl-].[Cl-].[Fe+3]`, the Potency entry in [1], in [2], in [3], in [4], in [5] and in [12] was “inactive” throughout.

For the compound `CNC(=O)Oc1cccc2c1OC(C)(C)C2`, the Potency entry in assay [1], in [2], in assay [3], in assay [4], in assay [5] and in [6] was “inactive” in each case. Moreover, the Potency result in assay [15], in assay [12] and in assay [16] was “inactive” in each case. Besides, the Potency is 726 nM (active) and 89.4 nM (active) in assay [13]; 726 nM (active) and 200 nM (active) in assay [7]; 289 nM (active) and 126 nM (active) in assay [14]; 5.14 µM (active) and 1.59 µM (active) in assay [8]; 72.5 µM (active) in assay [9].
